Consider 61 compounds from PubChem BioAssay AID1578 (Sanford-Burnham Center for Chemical Genomics, 2009).

Each structure is given as a SMILES string. The whole screen tested about 290,000 compounds, of which about 3,000 (1%) were called active. For the sample, actives were picked, then their nearest neighbours and some compounds at random. Values without a mark were called inactive. Cut-off read from the data, not from the text of the source: active = inhibition mostly above about 36% (no sharp cut-off); inactive = mostly below about 34%.

The test can be described thus: NOD1 signaling inhibitors, primary screen, cell-based, luminescence, uHTS (AID 1578).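 Note: HEK-293T reporter cells stimulated with the NOD1 agonist gamma-tri-DAP.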 The conditions noted are these: NOD1-driven NF-kB luciferase reporter cells, at 4 µM, stronger effect = higher value.
Turning to `CCOC(=O)Cc1ccc(NC(=O)c2ccc([N+](=O)[O-])cc2)cc1`, the inhibition is -35.6%.
Next, `COc1ccc(-c2cc(C(F)(F)F)nc(-n3cncn3)n2)cc1`: 18.2%; `Cc1ccc(COc2ccsc2C(=O)NNC(N)=S)cc1`: -29.4%; `Cc1ccc(Nc2nc(N)nc(CN3CCCCCC3)n2)c(C)c1`: -23.1%.
Under `CN1CCN(CC(O)COCCOc2ccc(Br)cc2)CC1` (stereo unspecified) stands -26%.
On to `Cn1cccc1C(NC(=O)c1ccccc1)C(Cl)(Cl)Cl` (stereo unspecified), for which the inhibition is -0.5%.
Under `Cc1sc2ncnc(NCc3ccco3)c2c1C` stands -21.2%.
Under `O=C(CSc1nc2ccccc2o1)Nc1nc2ccccc2s1` stands 25.3%; under `Cc1ccc(-c2nc(NCc3ccco3)n(S(C)(=O)=O)n2)cc1`, -21.9%; under `CCOc1ccc(CC(=O)NNC(=S)Nc2ccc(OC)c(OC)c2)cc1`, -36.4%.
In the case of `COc1cccc(NC(=O)C2COc3ccccc3O2)c1` (stereo unspecified), the inhibition was 104% (active).
Under `O=C(/C=C/c1ccc(F)cc1)NC(=S)Nc1ccccc1C(=O)NC1CCCCC1` stands 12.3%; under `OCCN(CCO)CC(O)CN1c2ccccc2Sc2ccccc21` (stereo unspecified), 2.7%; under `O=C(O)c1ccc(Nc2nc3ccccc3nc2NS(=O)(=O)c2cccs2)cc1`, -3.1%.
Under `Cc1ccccc1S(=O)(=O)Cc1ccc(C(=O)NCc2ccco2)o1` stands -5.4%.
Next, `COc1ccc(CCCC(=O)N/N=C/c2ccccc2OC)cc1`: -14.1%; `COc1ccc(OC)c(-c2cc(C3CCN(c4cc(Cl)nc(N)n4)CC3)[nH]n2)c1`: 56.3% (active); `CCSc1nnc(NC(=O)c2cccc(S(=O)(=O)N(C)c3ccccc3)c2)s1`: -5.2%.
Take `CCN(CC)C1CCN(C(=O)CCn2nnnc2CN2CCOCC2)C1` (stereo unspecified): the inhibition is -54.3%.
Under `C/C(=N\NC(=O)c1cc2ccccc2cc1O)c1cccs1` stands 5.7%; under `Cn1ncc2c(O/N=C(\N)c3ccc(C(C)(C)C)cc3)ncnc21`, 98.4% (active).
`Cc1cccc(S(=O)(=O)Nc2ccc(-c3nc4ccc(C)cc4s3)cc2)c1`: the inhibition was -35.8%.
As for `COc1ccc(-c2csc(/C(C#N)=C\c3ccc(OC)c([N+](=O)[O-])c3)n2)cc1`, the inhibition was -19.7%.
Next, `COc1cccc(CNC(=O)CCC2CCCN(C(=O)Cc3ccccc3F)C2)c1` (stereo unspecified): -26.2%.
Next, `CC(C)C(Sc1nc(-c2ccccc2)cc(-c2ccccc2)c1C#N)C(=O)O` (stereo unspecified): 52.9% (active); `Cn1nnnc1SCCNCc1ccccc1OCc1ccccc1Cl`: -12.2%.
Next, `COc1ccc(C(C)C)cc1S(=O)(=O)N1CCC(C(=O)NCc2cccnc2)CC1`: -9.3%; `Cc1cc(Cl)cc(Cl)c1OCC(=O)NCc1ccco1`: 20.4%.
For the compound `CCc1ccc(CNC(=O)c2ccc(NC(=O)C3=CSCCO3)cc2)cc1`, the inhibition was -44.5%.
With `COc1ccccc1N(C(=O)CCl)c1cn(C(C)=O)c2ccccc12`, the inhibition was 93% (active).
Next, `CCOC(=O)CSc1nnc(Cn2c(=O)sc3ccccc32)n1-c1ccccc1C`: 5.4%.
Turning to `CCC(C)(C(=O)NC1CCCCC1)N(C(=O)CC1NC(=O)NC1=O)c1c(C)n(C)n(-c2ccccc2)c1=O` (stereo unspecified), the inhibition was -11.2%.
Under `COc1ccc2[nH]c(C)cc(=O)c2c1` stands -7.4%; under `O=C(c1cccs1)N1CCC(C(=O)N2CCN(Cc3ccc4c(c3)OCO4)CC2)CC1`, -24.9%; under `CCN(CC)C(=O)c1ccc(-c2nnc(Nc3ccc(O)cc3)c3ccccc23)cc1`, 43%.
Next, `CC1(C)Cc2nc(N)c(=O)sc2C1`: 5.3%; `Cc1ccc2cc(C#N)c(NCCNC(=S)NCCCN(C)C)nc2c1C`: -23.4%.
Next, `CN(C)Cc1ccc(F)cc1Sc1cc(Cl)ccc1Cl`: 63.7% (active); `Cc1cc(C)cc(NC(=O)c2ccc(CN3CCc4ccccc4C3)cc2)c1`: 39.1%.
Take `NC(CCC(=O)O)C12CC3CC(CC(C3)C1)C2` (stereo unspecified): the inhibition is -26.1%.
`COC(=O)Cn1c(=O)c(C(=O)CCl)c(N)n(Cc2ccccc2)c1=O`: the inhibition was 69.8% (active).
Next, `O=[N+]([O-])c1ccc(S(=O)(=O)c2ccccc2)nc1`: 29%; `COc1ccc(NC(=O)CCC(=O)N/N=C/c2cn(C)nc2C)cc1`: 10.7%.
Under `COC(=O)c1cn(NC(=O)c2cnccn2)c(=O)c2ccccc12` stands 3%; under `O=C(O)C1CCCN(S(=O)(=O)c2ccc(Cl)s2)C1` (stereo unspecified), -19.7%.
Next, `C=C(CO)C1Cc2cc(C(C)=O)ccc2O1` (stereo unspecified): -3.8%.
On to `CCCN1C(=O)/C(=C/c2c(N3CCNC(=O)C3CC(=O)OCC)nc3c(C)cccn3c2=O)SC1=S` (stereo unspecified), for which the inhibition was -1%.
Next, `O=S(=O)(CC(CN1CCCC1)N1CCCC1)c1ccc2ccccc2c1` (stereo unspecified): 51.2% (active); `CC(=O)c1cn(CC(=O)Nc2ccccc2F)c2ccccc12`: 14.5%; `C=CCOc1ccc2ccccc2c1/C=N/O`: -6.7%.
Under `Cc1csc(NC(=O)c2cn3ccccc3n2)n1` stands 53.2% (active); under `COc1ccc(-c2cnc(N)nc2-c2ccc(OCc3ccccc3)cc2O)cc1`, -0.9%.
Under `CCC(Sc1nc2cc(OC)c(OC)cc2c(=O)n1Cc1ccc(OC)cc1)C(=O)NCCOC` (stereo unspecified) stands -24.5%.
Take `Cc1ccccc1Cn1nc(C)c(NC(=O)/C=C/c2cnn(C)c2C)c1C`: the inhibition was -19.1%.
In the case of `Clc1ccc2nc(-c3ccc4c(c3)OCO4)cn2c1`, the inhibition is -30.6%.
Next, `C/C(=N\NC(N)=O)c1ccccc1`: -34.5%; `Cc1ccc(CN2C(=O)CSC2c2ccc(F)cc2)cc1` (stereo unspecified): -22.3%; `Cc1cccc(-n2ncc3c(N(C)Cc4ccccc4)ncnc32)c1`: 2.1%.
`Cc1ccccc1NC(=O)CC1SCCNC1=O` (stereo unspecified): the inhibition was 11.3%.
For the compound `Cc1ccc(C(O)c2nc3ccccc3n2C)cc1` (stereo unspecified), the inhibition was -7.9%.
`COc1ccc(/C=C(\NC(=O)c2ccc(Cl)cc2)C(=O)NCCCn2ccnc2)cc1OC`: the inhibition was 18.2%.
